Source: PubChem BioAssay (NCATS)
Records with an inconclusive call do not appear. Unless noted, calls come from the whole dose curve; as a rule, active = well fitted curve in either direction with a large enough effect (not every such curve was filed as active); inconclusive = small, poorly fitted or top-dose-only effect, or another doubt; inactive = flat fitted curve, though single readings scatter.

What was measured:
[1] = AP1 Signaling Pathway (AID 357); details: ME-180 AP-1-bla reporter, EGF-induced, beta-lactamase ratio, 5 h; at 17.2 µM (top of the series) unless noted;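 note: ME-180 reporter cells stimulated with EGF at its EC50 level; % is set by controls: 0 for no effect and ±100 for the full control effect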
Procedure, shortened: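 Titration-series screen for positive or negative modulators of EC50 EGF-induced signaling in ME-180 cells carrying an AP-1-driven beta-lactamase reporter. After 5 hours at 37 degrees Celsius, CCF4 460nm/530nm emission ratio gave %Activity; AC50 values derived.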

[2] = NFAT Signaling Pathway (AID 444); details: Jurkat NFAT-bla M1, carbachol, beta-lactamase ratio, 5 h; at 17.2 µM (top of the series) unless noted;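 note: carbachol stimulus at about its EC50 of 1 µM final; % is set by controls: 0 for no effect and ±100 for the full control effect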
Procedure, shortened: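 Read-out: CCF4 FRET ratio (460 nm/530 nm) after 1 h RT dye loading, used for %activity and AC50 from titration series. Cells: Jurkat NFAT-β-lactamase/M1 line, treated with compound plus 1 uM carbachol for 5 h, 37 °C.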

[3] = Stat Signaling Pathway (AID 446); details: ME-180 SIE beta-lactamase reporter, IL-6 stimulated, 5 h; at 17.2 µM (top of the series) unless noted;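 note: ME-180 cervical cancer cells given 40 pM IL-6 alongside compound; SIE-controlled beta-lactamase reporter measured as 460/530 nm FRET emission ratio; % is set by controls: 0 for no effect and ±100 for the full control effect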
Procedure, shortened: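 ME-180 SIE-bla cells; overnight plating; cpd + IL-6 40 pM, 5 h, 37 C; LiveBLAzer 2.5 h RT; 460/530 nm emission ratio. Normalized to 300 pM IL-6 and 125 nM JAK inhibitor controls.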

[4] = molecular target: Glucocorticoid receptor (Homo sapiens) (UniProt P04150); test: GR-GFP Redistribution (AID 450;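 active = compounds whose dose series gives a full or clear partial fitted curve of increased nuclear translocation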; note: potency is the fitted concentration of half-maximal effect)
Glucocorticoid receptor (Homo sapiens), sequence (P04150 whole entry, looked up): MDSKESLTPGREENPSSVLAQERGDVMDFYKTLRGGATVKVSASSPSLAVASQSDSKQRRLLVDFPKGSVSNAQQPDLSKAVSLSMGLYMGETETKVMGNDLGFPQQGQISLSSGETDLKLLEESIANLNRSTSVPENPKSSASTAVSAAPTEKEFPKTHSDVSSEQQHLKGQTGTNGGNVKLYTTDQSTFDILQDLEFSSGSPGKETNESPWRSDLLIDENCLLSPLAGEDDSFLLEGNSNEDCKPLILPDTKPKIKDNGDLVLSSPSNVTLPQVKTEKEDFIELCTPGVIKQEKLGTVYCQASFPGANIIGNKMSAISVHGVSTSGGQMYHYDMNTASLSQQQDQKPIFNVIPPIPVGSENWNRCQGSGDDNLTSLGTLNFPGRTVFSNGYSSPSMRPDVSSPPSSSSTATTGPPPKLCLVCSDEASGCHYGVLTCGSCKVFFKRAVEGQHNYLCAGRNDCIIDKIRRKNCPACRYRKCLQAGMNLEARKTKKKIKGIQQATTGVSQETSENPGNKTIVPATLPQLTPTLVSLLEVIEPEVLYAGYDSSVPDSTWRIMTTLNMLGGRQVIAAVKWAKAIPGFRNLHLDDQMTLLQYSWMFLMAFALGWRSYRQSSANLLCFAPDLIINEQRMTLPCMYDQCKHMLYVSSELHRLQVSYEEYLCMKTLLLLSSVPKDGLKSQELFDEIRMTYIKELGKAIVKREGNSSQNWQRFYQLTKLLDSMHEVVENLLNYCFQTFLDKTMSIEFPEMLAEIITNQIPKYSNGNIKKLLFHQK

CCN(CC)C(=O)CN(C#N)c1nc(NC(C)C)nc(NC(C)C)n1
inactive: activity change, negative = inhibition [1] 4.86% | activity change, negative = inhibition [2] -0.753% | activity, negative = inhibition [3] 8.05% | Potency [4] > 20.6 µM

CCCCn1c(=O)n(C)c(=O)c2c3c(sc21)COC(C)(C)C3
inactive: activity change, negative = inhibition [1] -4.87% | activity change, negative = inhibition [2] 5.64% | activity, negative = inhibition [3] -7.31% | Potency [4] > 20.6 µM

COc1cc(C2C(C(=O)c3cccs3)=C(O)C(=O)N2c2cc(C)on2)ccc1O (stereo not given)
inactive: activity change, negative = inhibition [1] -2.96% | activity change, negative = inhibition [2] 0.425% | activity, negative = inhibition [3] -6.54% | Potency [4] > 20.6 µM

Cc1ccc(C2CC(C(F)(F)F)n3ncc(C(N)=O)c3N2)cc1 (stereo not given)
inactive: activity change, negative = inhibition [1] -3.17% | activity change, negative = inhibition [2] 2.37% | activity, negative = inhibition [3] 5.84% | Potency [4] > 20.6 µM

CCCCC1CC1C(=O)Nc1ccc(OC)c(OC)c1 (stereo not given)
inactive: activity change, negative = inhibition [1] -2.76% | activity change, negative = inhibition [2] 3.38% | activity, negative = inhibition [3] 6.67% | Potency [4] > 20.6 µM

Cn1c(SCC(=O)N2CCOCC2)nnc1-c1ccc(Cl)cc1Cl
inactive: activity change, negative = inhibition [1] -13.7% | activity change, negative = inhibition [2] -5.6% | activity, negative = inhibition [3] 5.04% | Potency [4] > 20.6 µM

Nc1cccc(C(=O)O)c1
inactive: activity change, negative = inhibition [1] 8.42% | activity change, negative = inhibition [2] 20.2% | activity, negative = inhibition [3] 4.89% | Potency [4] > 20.6 µM

Cc1cccc(N2CC(=O)N(c3cccc(C)c3)CC2=O)c1
inactive: activity change, negative = inhibition [1] 5.22% | activity change, negative = inhibition [2] 5.99% | activity, negative = inhibition [3] 0.983% | Potency [4] > 20.6 µM

CC1N(O)C(c2ccc(Cl)cc2Cl)N(O)C1(C)C (stereo not given)
inactive: activity change, negative = inhibition [1] -0.0716% | activity change, negative = inhibition [2] -14.6% | activity, negative = inhibition [3] 2.16% | Potency [4] > 20.6 µM

COCCCn1c2nc3ccccc3nc2c2c(=O)n(-c3ccccc3OC)c(C)nc21
inactive: activity change, negative = inhibition [1] -7.38% | activity change, negative = inhibition [2] -8.29% | activity, negative = inhibition [3] 5.28% | Potency [4] > 20.6 µM

Cn1c(=O)c2c(nc(NCc3ccc4c(c3)OCO4)n2Cc2ccccc2F)n(C)c1=O
inactive: activity change, negative = inhibition [1] -24.1% | activity change, negative = inhibition [2] -14% | activity, negative = inhibition [3] -25.4% | Potency [4] > 20.6 µM

CCCc1cc(NCCN2CCOCC2)n2c(nc3ccccc32)c1C#N
inactive: activity change, negative = inhibition [1] -11.4% | activity change, negative = inhibition [2] 9.42% | activity, negative = inhibition [3] -2.52% | Potency [4] > 20.6 µM

CN=c1sc2ccccc2n1CC(O)COc1ccccc1 (stereo not given)
inactive: activity change, negative = inhibition [1] -17.6% | activity change, negative = inhibition [2] -17.8% | activity, negative = inhibition [3] -0.403% | Potency [4] > 20.6 µM

CC(NC(=O)Nc1nccs1)(C(F)(F)F)C(F)(F)F
inactive: activity change, negative = inhibition [1] 4.62% | activity change, negative = inhibition [2] 15.9% | activity, negative = inhibition [3] 5.57% | Potency [4] > 20.6 µM

CCCCCC1CC(CC#CCN2CCOCC2)C(=O)O1 (stereo not given)
inactive: activity change, negative = inhibition [1] 9.22% | activity change, negative = inhibition [2] -1.87% | activity, negative = inhibition [3] -2.28% | Potency [4] > 20.6 µM

CCC1SC2=NC(C)=C(C(=O)OCCOC)C(c3ccc(C(=O)OC)cc3)N2C1=O (stereo not given)
inactive: activity change, negative = inhibition [1] 17.5% | activity change, negative = inhibition [2] 6.06% | activity, negative = inhibition [3] -2.24% | Potency [4] > 20.6 µM

CC(NC(=O)c1ccc(=O)oc1)c1ccccc1 (stereo not given)
inactive: activity change, negative = inhibition [1] 8.92% | activity change, negative = inhibition [2] 0.391% | activity, negative = inhibition [3] 6.96% | Potency [4] > 20.6 µM

CCOC(=O)CC(=O)CSc1nc(N)c(C#N)c(-c2ccc(F)cc2)c1C#N
inactive: activity change, negative = inhibition [1] -26.2% | activity change, negative = inhibition [2] 7.66% | activity, negative = inhibition [3] -17.8% | Potency [4] > 20.6 µM

Cc1nc2n[nH]c(N)c2c2c1COC(C)(C)C2
inactive: activity change, negative = inhibition [1] 3.75% | activity change, negative = inhibition [2] -4.48% | activity, negative = inhibition [3] 3.57% | Potency [4] > 20.6 µM

CCCC1C(c2ccc(OC)cc2)C(C#N)(C#N)C2(C#N)CC1(N)NC2=O (stereo not given)
inactive: activity change, negative = inhibition [1] 7.74% | activity change, negative = inhibition [2] -5.15% | activity, negative = inhibition [3] -5.79% | Potency [4] > 20.6 µM

Cc1c(/C(O)=C2\C(=O)C(=O)N(CCN(C)C)C2c2cccnc2)cnn1-c1ccccc1 (stereo not given)
inactive: activity change, negative = inhibition [1] 1.75% | activity change, negative = inhibition [2] 9.15% | activity, negative = inhibition [3] 0.0911% | Potency [4] > 20.6 µM

COc1ccccc1NC(=O)CSc1nnc(-c2ccc(NC(C)=O)cc2)n1C
inactive: activity change, negative = inhibition [1] -3.49% | activity change, negative = inhibition [2] -2.99% | activity, negative = inhibition [3] -0.879% | Potency [4] > 20.6 µM

CCOC(=O)C(C)Oc1nc(Oc2ccccc2)nc(N(C)C)n1 (stereo not given)
inactive: activity change, negative = inhibition [1] -9.94% | activity change, negative = inhibition [2] 11% | activity, negative = inhibition [3] 2.57% | Potency [4] > 20.6 µM

c1csc(Cc2nn3c(-c4ccncc4)nnc3s2)c1
inactive: activity change, negative = inhibition [1] -25% | activity change, negative = inhibition [2] 5.73% | activity, negative = inhibition [3] -2.56% | Potency [4] > 20.6 µM

CCNC(=O)COn1c(SCC(=O)NCC)nc2ccccc2c1=O
inactive: activity change, negative = inhibition [1] -9.03% | activity change, negative = inhibition [2] 9.09% | activity, negative = inhibition [3] 8.5% | Potency [4] > 20.6 µM
